Source: PubChem BioAssay
Only some compounds are listed: those with a hit (about 7.2% of all), similar ones and a draw of the others.
TSHR agonist = qHTS Assay for Agonists of the Thyroid Stimulating Hormone Receptor. 0.48% of 73,000 active. HEK293-CNG-TSHR cells (CNG channel as cAMP sensor), membrane potential dye, cAMP. Potency, µM (doses to about 57.1 µM), usual class: activators. Thyrotropin receptor (Homo sapiens), P16473; active = well fitted activation curve with a large enough effect in the main read-out, with a control signal flat, not every such curve was filed as active; inconclusive = small, poorly fitted or top-dose-only effect, or a change in a side signal; inactive = no such curve, though single readings can be large or run the other way; reference of the percent scale not stated here;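 note: the control signal comes from parental cells without the receptor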
Target sequence (P16473 whole entry, looked up): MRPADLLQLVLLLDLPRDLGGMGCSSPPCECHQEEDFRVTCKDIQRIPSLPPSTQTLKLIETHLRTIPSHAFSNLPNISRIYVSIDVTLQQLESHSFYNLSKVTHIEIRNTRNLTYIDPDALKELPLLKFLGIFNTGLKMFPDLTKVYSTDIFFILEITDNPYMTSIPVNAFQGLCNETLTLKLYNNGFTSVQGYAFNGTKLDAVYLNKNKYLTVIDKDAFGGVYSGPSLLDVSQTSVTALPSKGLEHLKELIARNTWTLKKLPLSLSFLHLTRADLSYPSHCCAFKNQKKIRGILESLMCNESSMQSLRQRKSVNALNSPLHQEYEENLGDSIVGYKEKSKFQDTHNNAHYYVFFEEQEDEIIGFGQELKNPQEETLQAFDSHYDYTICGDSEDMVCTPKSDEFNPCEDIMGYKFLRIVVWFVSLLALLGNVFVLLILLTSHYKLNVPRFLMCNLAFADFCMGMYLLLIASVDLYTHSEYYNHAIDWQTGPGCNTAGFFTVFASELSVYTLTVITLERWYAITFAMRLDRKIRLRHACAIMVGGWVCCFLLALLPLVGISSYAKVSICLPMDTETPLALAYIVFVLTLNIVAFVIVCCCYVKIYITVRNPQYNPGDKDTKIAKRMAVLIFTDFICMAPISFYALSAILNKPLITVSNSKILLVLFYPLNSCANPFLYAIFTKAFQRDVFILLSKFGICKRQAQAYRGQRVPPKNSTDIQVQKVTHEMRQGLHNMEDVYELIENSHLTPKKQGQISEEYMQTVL
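cAMP rise detected as CNG-channel membrane depolarization by fluorescent dye (emission 590 nm), 30 min after compound, following 60 min dye loading containing 100 uM RO 20-1724 at room temperature. Cells: TSHR/CNG HEK 293, with parental CNG HEK 293 as control.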
HEK293 cAMP cs = qHTS Assay for Agonists of the Thyroid Stimulating Hormone Receptor: Activators of Intracellular cAMP Concentrations in Parental HEK 293; parental HEK293 CNG cAMP sensor, membrane potential fluorescence; Potency, µM (doses to about 57.1 µM), usual class: activators; 2.5% of 73,000 active; AID 938, 2007; note: nearly all actives have a fitted effect of over 55% in size
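Parental HEK 293 cells stably expressing a modified CNG channel (no TSHR) report cAMP rise as membrane depolarization. Membrane potential dye with 100 uM RO 20-1724 was loaded for 60 min at room temperature, then compound added for 30 min; fluorescence read at 590 nm.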
Tau fil binding = qHTS Assay for Tau Filament Binding; Microtubule-associated protein tau (Homo sapiens), P10636; recombinant tau filaments, thioflavin S fluorescence, 15 h; filaments grown with octadecylsulfate alongside compound; Potency, µM (highest dose often 57.1 µM); 2% of 71,000 active; AID 596, 2007;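 note: actives lower thioflavin S fluorescence by blocking filaments or displacing dye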
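His-tagged recombinant human tau (exons 2, 3 and 10 included), 1 uM, was induced to fibrillize by 30 uM sodium octadecylsulfate with compound present. After 15 h at 37 C, thioflavine S fluorescence (ex 450, em 510 nm) was read.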
PK Bst = Pyruvate Kinase; Potency, µM; purified pyruvate kinase, luminescence ATP production; ribose 5-phosphate activator present at AC10; 1.2% of 51,000 active; in the data active = potency below about 11 µM; inconclusive = mostly about 12 µM to 25 µM;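 the screen sought inhibitors and activators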
ERK AVP inh = qHTS Assay for Inhibitors of the ERK Signaling Pathway using a Homogeneous Screening Assay; HEK293-V1b, vasopressin-stimulated pERK AlphaScreen; Potency, µM (series often up to 57.5 µM), usual class: inhibitors; 0.99% of 72,000 active; note: nearly all actives have a fitted effect of over 55% in size
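Phosphorylated ERK1/2 detected via AlphaScreen bead proximity in lysates of V1b-expressing HEK293 cells given 25 nM vasopressin for 5 min after 30 min compound exposure (37 °C). AC50 from Hill equation; basal DMSO 0%, vasopressin 100%.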
FLuc inh = qHTS Assay for Inhibitors of Firefly Luciferase; purified firefly luciferase, luminescence, 8 min; 2.2% of 72,000 active; Luciferin 4-monooxygenase (Photinus pyralis), P08659; Potency, µM (doses to about 57.1 µM), usual class: inhibitors; note: nearly all actives have a fitted effect of over 40% in size
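Titration-based qHTS; buffer 50 mM imidazole pH 7.2, 50 mM KCl, 7 mM MgCl2, 10 uM ATP, 0.01% Tween 20, 0.05% BSA; luciferase/luciferin detector mix added after compound; 8 min, ambient; luminescence.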
Numbers stand for hits; n = inactive; u = inconclusive; x = not tested or not shown; [ ] = remark or other dose. Unless noted, calls come from the whole dose curve; as a rule, active = well fitted curve in the direction sought with a large enough effect; inconclusive = small, poorly fitted or top-dose-only effect, or another doubt; inactive = no such curve, though single readings can be large; an effect the other way counts as inactive or inconclusive.

SMILES | TSHR agonist | HEK293 cAMP cs | Tau fil binding | PK Bst | ERK AVP inh | FLuc inh
Cc1nn(-c2nc3ccccc3s2)c(N)c1-c1ccccc1 | n | n | n | 1.6 | n | 4µM
CCC(C)c1ccc(O)c(NC(=O)c2cccnc2)c1 (stereo not given) | n[11.4 µM] | n | n | n | n | n
NC(=O)c1cc2ccc(O)cc2oc1=Nc1ccccc1 | n | n | n | u | 7.9µM | u
CC1(C)CC(Nc2ccc(Nc3ccccc3)cc2)CC(C)(C)N1 | n[11.4 µM] | n[11.4 µM] | 1.6µM | x | n[11.5 µM] | n[11.4 µM]
Cc1ccc(-c2nc(=S)c3c(n2Cc2ccco2)CCCC3)cc1 | u | 2.51µM | x | x | x | x
Cc1cc(C)cc(OCC(=O)Nc2cccc(-c3nnc(-c4ccco4)o3)c2)c1 | u | 25µM | n | n | u | n
N=C(N)c1ccc(/C=C\c2ccc(C(=N)N)cc2)cc1 | n[11.4 µM] | n[11.4 µM] | n[11.4 µM] | x | n[11.5 µM] | n[11.4 µM]
CN(C)C=Nc1ncc2c3ccccc3n(CCN(C)C)c2c1C#N | n | n | n | u | n | n
Cc1noc(C)c1C(=O)N1CCC[C@@]2(CCN(C(=O)Nc3cccc(C#N)c3)C2)C1 | n | n | n | x | n | n[11.4 µM]
Cc1ccc(C)c(N2CCN(C(=O)CCS(=O)(=O)c3cccc4nonc34)CC2)c1 | n | n | 32µM | n | n | n
COc1ccc2nc3c(nc2c1)C(=O)c1ccccc1-3 | n | n | x | x | x | x
O=C(c1ccc2nc(-c3ccco3)c(-c3ccco3)nc2c1)N1CCN(c2ccccc2)CC1 | n | n | 1µM | n | u | n
CC1(C)CC2C1CC[C@]1(C)CCC3C(C(=O)O)CC(=O)O[C@]32C1 (stereo not given in full) | x | x | x | x | n | x
CCN1CCCC1Cn1c(-c2ccccc2)nc2c(N(CCOC)CCOC)nc(C)nc21 (stereo not given) | u | u | n | x | n | x
Clc1ccc(-n2ncc3c(NCCCn4ccnc4)ncnc32)cc1 | x | x | x | u | x | n
Nc1c(C(=O)NCC2CCCO2)c2nc3ccccc3nc2n1-c1ccccc1 (stereo not given) | n | n | n | n | n | n
Clc1ccccc1C(Nc1cnccn1)Nc1cnccn1 | n[11.4 µM] | n[11.4 µM] | n[11.4 µM] | x | n[11.5 µM] | n[11.4 µM]
COc1ccc(OC)c(-n2c(SCC(C)=O)nnc2-c2cccc(S(=O)(=O)N(C)C)c2)c1 | u | u | n | n | u | n
O=C(COC(=O)c1ccccn1)c1ccc(Br)cc1 | n[11.4 µM] | n[11.4 µM] | n[11.4 µM] | x | n | 10µM
Cc1ccc(CNC(=O)C2c3ccccc3C(=O)N(C)C2c2c[nH]c3ccccc23)o1 (stereo not given) | u | 25.1µM | n | n | n | n
COc1ccc(NC(=O)N2CCn3c2nc2ccccc23)cc1 | n | n | n | 5.6 | n | n
Cc1c(C(=O)Nc2nnc(C(F)(F)F)s2)oc2ccccc12 | n | n | x | x | x | x
N#Cc1c(NC(=O)c2ccncc2)sc2c1CCC2 | n | n | 16µM | x | n | 20µM
Oc1cccc(Nc2nc(NCC3CCCO3)c3ccccc3n2)c1 (stereo not given) | u | u | n | x | 15.8µM | n
Cc1cccc(-n2c(SCC(=O)Nc3nnc(C)s3)nnc2-c2ccoc2C)c1 | n | n | 16µM | n | n | n
Brc1ccc(OCCOCCN2CCOCC2)cc1 | 25µM | n | n | x | n | n
COc1ccc(-c2noc(CCC(=O)Nc3cc(OC)ccc3OC)n2)cc1 | n | n[2.29 µM] | n | n | n | n
O=C(OCc1csc(-c2ccccc2)n1)c1cccs1 | u | u | n | u | n | 13µM
COC(=O)c1ccc(C2c3c(oc4cc(C)c(C)cc4c3=O)C(=O)N2CCCN(C)C)cc1 (stereo not given) | n | n | 10µM | x | n | n
O=C(Nc1ccccc1)N1CCn2c1nc1ccccc12 | n | n | n | 9.7 | u | n
